An excerpt weighted towards active compounds, which were near 28% of everything screened.
CYP2C19 inhib: human CYP2C19 inhibition; AID 778; 96,000 tested, 21% active; CYP2C19 Supersomes, luciferin-H EGE luminescence, 30 min; inhibition, % at 5 µM;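 active = CYP2C19 inhibition above a set limit at 5 µM in the primary screen, cut at about 50% in these data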;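 note: plate controls were negative control wells for no effect and 2.5 mM tranylcypromine positive control for full effect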
Target sequence (P33261 whole entry, looked up): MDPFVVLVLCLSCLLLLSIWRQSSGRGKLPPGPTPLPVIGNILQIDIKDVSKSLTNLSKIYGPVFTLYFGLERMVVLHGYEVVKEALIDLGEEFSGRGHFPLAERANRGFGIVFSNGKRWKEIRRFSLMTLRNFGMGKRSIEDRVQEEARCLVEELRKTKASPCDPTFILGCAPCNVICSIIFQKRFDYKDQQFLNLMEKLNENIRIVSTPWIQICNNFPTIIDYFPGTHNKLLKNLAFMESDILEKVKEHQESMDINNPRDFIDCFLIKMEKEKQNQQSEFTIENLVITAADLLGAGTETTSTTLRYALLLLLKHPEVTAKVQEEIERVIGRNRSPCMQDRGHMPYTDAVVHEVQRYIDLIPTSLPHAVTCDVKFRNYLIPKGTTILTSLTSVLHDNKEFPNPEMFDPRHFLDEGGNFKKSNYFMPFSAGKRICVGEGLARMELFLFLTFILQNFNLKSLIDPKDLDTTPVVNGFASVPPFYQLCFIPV
CYP2C19 activ: increases human CYP2C19 enzyme activity; P33261; recombinant CYP2C19, luciferin-H EGE luminescence; active compounds read high; 0 = fully inhibited enzyme, 1 = untreated enzyme; activation factor at 5 µM; 96,000 tested, under 10 active; AID 1025;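 active = activation factor of at least 2 at 5 µM in the primary screen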;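 note: 0 = wells with 2.5 mM tranylcypromine and 1 = vehicle-only wells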
CD11b adhes enh: CD11b/CD18-fibrinogen binding enhancement | activation, % at 10 µM | AID 1499 | 93,000 tested, 0.07% active | K562 CD11b/CD18 adhesion to fibrinogen, ATPlite luminescence | P05107+P11215;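 active = 10 µM primary screen giving 50% or more activity, confirmed by 40% or more on retest at that dose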
CYP2C9 act: increases human cytochrome P450 2C9 activity. recombinant CYP2C9, luciferin-H conversion, luminescence; active compounds read high; factor 1 = untreated enzyme, 0 = blocked. activation factor at 5 µM. P11712. AID 1024. 96,000 tested, 1.4% active;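 active = activation factor of 2 or more for CYP2C9 at a 5 µM dose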;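 note: 0 = sulfaphenazole-blocked wells and 1 = vehicle-only wells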
CYP2C9 inh: human CYP2C9 inhibition. P11712. CYP2C9 Supersomes, luciferin-H conversion, luminescence. inhibition, % at 5 µM. 96,000 tested, 20% active. AID 777;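 active = blocking of liver enzyme CYP2C9 beyond about 50% at 5 µM, limit read from the data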
CD11b adhes inh: inhibitors of human CD11b/CD18 binding to fibrinogen | P05107+P11215 | inhibition, % at 10 µM | K562 CD11b/CD18 adhesion to fibrinogen, ATPlite luminescence; Mn2+ added to activate the integrin | AID 1497 | 93,000 tested, 0.54% active;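 active = primary inhibition of 50% or more at 10 µM, then 40% or more on retest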
An asterisk follows results filed as active.

What do the screens show for `CC(Cc1cccs1)NC(=O)Nc1ccc(F)cc1` (stereo unspecified)?
CYP2C19 inhib: 86.9*; CYP2C19 activ: 0.1; CD11b adhes enh: -1.1; CYP2C9 act: 0.5; CYP2C9 inh: 46.8; CD11b adhes inh: -2.8

Results for CCCSc1nnc2n(C)c(=O)c3c4c(sc3n12)CCC4 ?
CYP2C19 inhib: 53.4*; CYP2C19 activ: 0.5; CD11b adhes enh: 0.8; CYP2C9 act: 0.4; CYP2C9 inh: 61.1*; CD11b adhes inh: -15.4

How did COc1cccc(Oc2ccc(N)cn2)c1 do in these assays?
CYP2C19 inhib: 18.7; CYP2C19 activ: 0.8; CD11b adhes enh: -1.4; CYP2C9 act: 1.1; CYP2C9 inh: -5.7

Results for CN1C(=O)C2(C(C#N)=C(N)Oc3c2oc(CO)cc3=O)c2ccccc21 (stereo unspecified) ?
CYP2C19 inhib: -11.9; CYP2C19 activ: 1.1; CD11b adhes enh: 4.6; CYP2C9 act: 1.1; CYP2C9 inh: -7.0; CD11b adhes inh: -3.4

What do the screens show for `Cc1cccc(C)c1Nc1nnc(SCC(=O)NC(=O)c2cccn2C)s1`?
CD11b adhes enh: -2.3; CD11b adhes inh: 4.2

Results for O=C(CN1C(=O)c2cccc3cccc1c23)Nc1ccc2c(c1)OCO2 ?
CYP2C19 inhib: 7.2; CYP2C19 activ: 0.9; CYP2C9 act: 0.8; CYP2C9 inh: 15.4

What do the screens show for `CCOC(=O)c1[nH]c(C)c(C(=O)c2cc(F)ccc2F)c1C`?
CYP2C19 inhib: 95.0*; CYP2C19 activ: 0.1; CD11b adhes enh: 2.1; CYP2C9 act: 0.1; CYP2C9 inh: 93.0*; CD11b adhes inh: 19.7

What do the screens show for `COC(=O)c1ccc(/C=C/C(=O)c2ccc(OC)cc2)cc1`?
CYP2C19 inhib: 52.6*; CYP2C19 activ: 0.5; CYP2C9 act: 0.1; CYP2C9 inh: 90.9*

What do the screens show for `Cc1c(C(=O)OC(C)C)[nH]c2c1C(=O)CCC2`?
CYP2C19 inhib: 34.7; CYP2C19 activ: 0.7; CD11b adhes enh: 19.2; CYP2C9 act: 0.5; CYP2C9 inh: 45.8; CD11b adhes inh: 8.1

What do the screens show for `O=C(CNc1ccc(Oc2ccccc2)cc1)N1CCOCC1`?
CYP2C19 inhib: -9.3; CYP2C19 activ: 1.1; CD11b adhes enh: -0.3; CYP2C9 act: 1.2; CYP2C9 inh: -17.7

Results for O=C(CSC1=NCCS1)Nc1ccc(S(=O)(=O)NC2CCCCC2)cc1 ?
CYP2C19 inhib: 24.4; CYP2C19 activ: 0.8; CD11b adhes enh: -11.6; CYP2C9 act: 0.4; CYP2C9 inh: 56.1*; CD11b adhes inh: -2.5

What do the screens show for `Cc1csc(NC(=O)CSc2ncnc3c2cnn3-c2ccccc2Cl)n1`?
CYP2C19 inhib: 89.5*; CYP2C19 activ: 0.1; CD11b adhes enh: 3.6; CYP2C9 act: 0.1; CYP2C9 inh: 90.0*; CD11b adhes inh: 13.0

How did COC(=O)C(NC(C)=O)(Nc1nc2ccc(S(C)(=O)=O)cc2s1)C(F)(F)F (stereo unspecified) do in these assays?
CYP2C19 inhib: 2.0; CYP2C19 activ: 1; CYP2C9 act: 0.4; CYP2C9 inh: 64.1*

How did CC1(C)CC(=O)C(C(=S)Nc2ccccc2)=C(NCCN2CCOCC2)C1 do in these assays?
CYP2C19 inhib: 11.9; CYP2C19 activ: 0.9; CD11b adhes enh: -1.1; CYP2C9 act: 1; CYP2C9 inh: 1.0; CD11b adhes inh: -0.4

How did Cn1c(N2CCN(C(=O)Nc3ccc(C(F)(F)F)cc3)CC2)nc2ccccc21 do in these assays?
CYP2C19 inhib: 20.6; CYP2C19 activ: 0.8; CD11b adhes enh: 0.8; CYP2C9 act: 0.8; CYP2C9 inh: 22.8; CD11b adhes inh: -1.4

Results for CCOc1ccc(C2C(C#N)=C(N)Oc3cc(C)n(CCN(C)C)c(=O)c32)cc1OCC (stereo unspecified) ?
CYP2C19 inhib: -7.2; CYP2C19 activ: 1.1; CD11b adhes enh: -0.4; CYP2C9 act: 0.9; CYP2C9 inh: 12.5; CD11b adhes inh: -8.1

How did CCOC(=O)CC(=O)CSc1nc(N)c(C#N)c(-c2ccc(F)cc2)c1C#N do in these assays?
CYP2C19 inhib: 62.2*; CYP2C19 activ: 0.4; CD11b adhes enh: -1.9; CYP2C9 act: 0.5; CYP2C9 inh: 52.9*; CD11b adhes inh: -2.3

Results for Cc1ccc(-c2nnn(CC(=O)N(c3ccccc3F)C(C(=O)NCC3CCCO3)c3c[nH]c4ccccc34)n2)cc1 (stereo unspecified) ?
CYP2C19 inhib: 35.8; CYP2C19 activ: 0.6; CYP2C9 act: 0.2; CYP2C9 inh: 75.3*

How did CC1(C)Cc2c(C#N)c(NCCCO)nc(-c3ccccc3)c2CO1 do in these assays?
CYP2C19 inhib: 20.6; CYP2C19 activ: 0.8; CD11b adhes enh: 0.2; CYP2C9 act: 0.4; CYP2C9 inh: 60.9*; CD11b adhes inh: -4.9

What do the screens show for `CCOC(=O)c1[nH]c2ccc(F)cc2c1NC(=O)CN1CCN(C/C=C/c2ccccc2)CC1`?
CYP2C19 inhib: 52.3*; CYP2C19 activ: 0.5; CD11b adhes enh: -1.0; CYP2C9 act: 0.4; CYP2C9 inh: 58.7*; CD11b adhes inh: 30.9

What do the screens show for `COCc1cc(Sc2ccc(Cl)cc2Cl)nc(-c2ccccc2)n1`?
CYP2C19 inhib: -5.0; CYP2C19 activ: 1.1; CD11b adhes enh: -1.9; CYP2C9 act: 1.2; CYP2C9 inh: -19.3; CD11b adhes inh: 24.1

What do the screens show for `O=C(Cn1cc2c(n1)CCCC2)NCc1cccnc1`?
CYP2C19 inhib: 11.3; CYP2C19 activ: 0.9; CD11b adhes enh: 2.4; CYP2C9 act: 0.9; CYP2C9 inh: 13.5; CD11b adhes inh: 20.2

Results for Cc1ccccc1-n1nc2c(c1NC(=O)c1c(-c3ccccc3Cl)noc1C)CS(=O)(=O)C2 ?
CYP2C19 inhib: -2.3; CYP2C19 activ: 1; CD11b adhes enh: 6.0; CYP2C9 act: 0.9; CYP2C9 inh: 5.3; CD11b adhes inh: -31.5

What do the screens show for `Cc1cccc2cc(CN(CCCO)C(=O)Nc3cccc(Cl)c3)c(=O)[nH]c12`?
CYP2C19 inhib: 70.8*; CYP2C19 activ: 0.3; CD11b adhes enh: 25.2; CYP2C9 act: 0.2; CYP2C9 inh: 81.0*; CD11b adhes inh: 11.3

How did CCSc1ccccc1C(=O)N1CCN(Cc2ccc3c(c2)OCO3)CC1 do in these assays?
CYP2C19 inhib: 12.2; CYP2C19 activ: 0.9; CD11b adhes enh: 1.0; CYP2C9 act: 1; CYP2C9 inh: 2.6; CD11b adhes inh: 20.4

What do the screens show for `Cc1ccc(C2CC(c3cccs3)=NN2C(=O)CSC2=NN3CCCC(=O)N=C3S2)cc1` (stereo unspecified)?
CYP2C19 inhib: 91.1*; CYP2C19 activ: 0.1; CD11b adhes enh: 8.4; CYP2C9 act: 0.2; CYP2C9 inh: 81.6*; CD11b adhes inh: -2.6

What do the screens show for `O=S(=O)(Nc1cc(Cl)ccc1N1CCCCC1)c1cccs1`?
CYP2C19 inhib: 81.5*; CYP2C19 activ: 0.2; CYP2C9 act: 0.5; CYP2C9 inh: 53.2*
